# Source: the supplement of paper PMC8728848
# This excerpt belongs to a sample that is enriched for the strongest signals.
# How the values were obtained:
# Experiment in all cases: glycan array binding signal (z-score within array); higher = stronger binding
# Conditions in all cases: glycan notation: IUPAC condensed, linker removed
# [1] = target: Gal6S(b1-3)GlcNAc
# Summary of the method: (§1)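 Arrays were curated from the Consortium for Functional Glycomics database, 3228 in total, and kept only where the protein sequence was available. Binding is expressed as a within-array Z-score. This score was averaged across arrays of the same protein sequence at different concentrations or buffers and across linkers, and negative values can be read as non-binding.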
# [2] = target: Gal6S(b1-3)GlcNAc6S
# Summary of the method: as §1
# [3] = target: GalNAc(b1-4)GlcNAc
# Summary of the method: as §1
# [4] = target: GalNAc(b1-4)GlcNAc6S
# Summary of the method: as §1
# [5] = target: GlcNAc(b1-2)Man(a1-3)[GlcNAc(b1-2)Man(a1-6)]Man(b1-4)GlcNAc(b1-4)GlcNAc
# Summary of the method: as §1
# [6] = target: GlcNAc(b1-2)[GlcNAc(b1-4)]Man(a1-3)[GlcNAc(b1-4)][GlcNAc(b1-2)[GlcNAc(b1-6)]Man(a1-6)]Man(b1-4)GlcNAc(b1-4)GlcNAc
# Summary of the method: as §1
# [7] = target: GlcNAc(b1-3)Fuc
# Summary of the method: as §1
# [8] = target: GlcNAc(b1-3)Gal(b1-4)GlcNAc(b1-3)Gal(b1-4)GlcNAc(b1-3)Gal(b1-4)GlcNAc(b1-3)Gal(b1-4)GlcNAc(b1-2)Man(a1-3)[GlcNAc(b1-3)Gal(b1-4)GlcNAc(b1-3)Gal(b1-4)GlcNAc(b1-3)Gal(b1-4)GlcNAc(b1-3)Gal(b1-4)GlcNAc(b1-2)Man(a1-6)]Man(b1-4)GlcNAc(b1-4)GlcNAc
# Summary of the method: as §1
# [9] = target: GlcNAc(b1-3)Gal(b1-4)GlcNAc(b1-3)[GlcNAc(b1-3)Gal(b1-4)GlcNAc(b1-3)]GalNAc
# Summary of the method: as §1
# [10] = target: GlcNAc(b1-3)Gal(b1-4)GlcNAc(b1-6)[GlcNAc(b1-3)]Gal(b1-4)GlcNAc
# Summary of the method: as §1
# [11] = target: GlcNAc(b1-6)GalNAc
# Summary of the method: as §1
# [12] = target: Kdn(a2-3)Gal(b1-4)[Fuc(a1-3)]GlcNAc
# Summary of the method: as §1
# [13] = target: Man(a1-3)[Man(a1-6)]Man(a1-6)[Man(a1-3)]Man
# Summary of the method: as §1
# [14] = target: Neu5Ac(a2-3)Gal(b1-3)GlcNAc(b1-3)GalNAc
# Summary of the method: as §1
# [15] = target: Neu5Ac(a2-3)Gal(b1-3)GlcNAc6S
# Summary of the method: as §1
# [16] = target: Neu5Ac(a2-3)Gal(b1-4)GlcNAc(b1-3)Gal(b1-3)GlcNAc
# Summary of the method: as §1
# [17] = target: Neu5Ac(a2-3)Gal(b1-4)GlcNAc(b1-3)Gal(b1-4)GlcNAc(b1-3)Gal(b1-4)GlcNAc(b1-2)Man(a1-3)[Neu5Ac(a2-3)Gal(b1-4)GlcNAc(b1-3)Gal(b1-4)GlcNAc(b1-3)Gal(b1-4)GlcNAc(b1-2)Man(a1-6)]GalNAc
# Summary of the method: as §1
# [18] = target: Neu5Ac(a2-3)Gal(b1-4)[Fuc(a1-3)]GlcNAc(b1-3)Gal
# Summary of the method: as §1
# [19] = target: Neu5Ac(a2-6)Gal(b1-4)GlcNAc(b1-2)Man(a1-3)Man(b1-4)GlcNAc(b1-4)GlcNAc
# Summary of the method: as §1
# [20] = target: Neu5Ac(a2-6)Gal(b1-4)GlcNAc(b1-6)[Gal(b1-3)]GalNAc
# Summary of the method: as §1
# [21] = target: Neu5Ac(a2-8)Neu5Ac(a2-3)Gal(b1-4)GlcNAc
# Summary of the method: as §1
# [22] = target: Neu5Ac(a2-8)Neu5Ac(a2-3)[Gal(b1-3)GalNAc(b1-4)]Gal(b1-4)Glc
# Summary of the method: as §1
# [23] = target: Neu5Ac(a2-8)Neu5Gc(a2-3)Gal(b1-4)GlcNAc
# Summary of the method: as §1
# [24] = target: Neu5Gc(a2-6)Gal(b1-4)GlcNAc
# Summary of the method: as §1
# [25] = target: Neu5Gc(b2-6)Gal(b1-4)GlcNAc
# Summary of the method: as §1
binder,measurement,setting,value
"YghJ (Escherichia coli), E3PJ90 (protein) MNKKFKYKKSLLAAILSATLLAGCDGGGSGSSSDTPPVDSGTGSLPEVKPDPTPNPEPTPEPTPDPEPTPEPIPDPEPTPEPEPEPVPTKTGYLTLGGSQRVTGATCNGESSDGFTFKPGEDVTCVAGNTTIATFNTQSEAARSLRAVEKVSFSLEDAQELAGSDDKKSNAVSLVTSSNSCPANTEQVCLTFSSVIESKRFDSLYKQIDLAPEEFKKLVNEEVENNAATDKAPSTHTSPVVPVTTPGTKPDLNASFVSANAEQFYQYQPTEIILSEGRLVDSQGYGVAGVNYYTNSGRGVTGENGEFSFSWGEAISFGIDTFELGSVRGNKSTIALTELGDEVRGANIDQLIHRYSTTGQNNTRVVPDDVRKVFAEYPNVINEIINLSLSNGATLGEGEQVVNLPNEFIEQFNTGQAKEIDTAICAKTDGCNEARWFSLTTRNVNDGQIQGVINKLWGVDTNYKSVSKFHVFHDSTNFYGSTGNARGQAVVNISNAAFPILMARNDKNYWLAFGEKRAWDKNELAYITEAPSIVRPENVTRETASFNLPFISLGQVGDGKLMVIGNPHYNSILRCPNGYSWNGGVNKDGQCTLNSDPDDMKNFMENVLRYLSNDRWLPDAKSSMTVGTNLETVYFKKHGQVLGNSAPFAFHKDFTGITVKPMTSYGNLNPDEVPLLILNGFEYVTQWGSDPYSIPLRADTSKPKLTQQDVTDLIAYMNKGGSVLIMENVMSNLKEESASGFVRLLDAAGLSMALNKSVVNNDPQGYPDRVRQRRSTPIWVYERYPAVDGKPPYTIDDTTKEVIWKYQQENKPDDKPKLEVASWQEEVEGKQVTQFAFIDEADHKTPESLAAAKQRILDAFPGLEVCKDSDYHYEVNCLEYRPGTDVPVTGGMYVPQYTQLDLSADTAKAMLQAADLGTNIQRLYQHELYFRTNGRQGERLNSVDLERLYQNMSVWLWNETKYRYEEGKEDELGFKTFTEFLNCYTNNAYVGTQCSAELKKSLIDNKMIYGEESSKAGMMNPSYPLNYMEKPLTRLMLGRSWWDLNIKVDVEKYPGVVNTNGETVTQNINLYSAPTKWFAGNMQSTGLWAPAQQEVSIESKSTVPVTVTVALADDLTGREKHEVSLNRPPRVTKTYDLKANDKVTFKVPYGGLIYIKGDSKEVQSADFTFTGVVKAPFYKDGKWQHDLNSPAPLGELESASFVYTTPKKNLNASNYTGGLEQFANDLDTFASSMNDFYGRDSEDGKHRMFTYKNLPGHKHRFANDVQISIGDAHSGYPVMNSSFSPNSTTLPTTPLNDWLIWHEVGHNAAETPLTVPGATEVANNVLALYMQDRYLGKMNRVADDITVAPEYLEESNGQAWARGGAGDRLLMYAQLKEWAEKNFDIKKWYPDGTPLPEFYSEREGMKGWNLFQLMHRKARGDEVSNDKFGGKNYCAESNGNAADTLMLCASWVAQTDLSEFFKKWNPGANAYQLPGASEMSFEGGVSQSAYNTLASLDLPKPEQGPETINQVTEHKMSAE",glycan array binding signal (z-score),[1],0.437
same,glycan array binding signal (z-score),[2],2.04
same,glycan array binding signal (z-score),[3],1.36
same,glycan array binding signal (z-score),[4],0.943
same,glycan array binding signal (z-score),[5],0.16
same,glycan array binding signal (z-score),[6],-0.048
same,glycan array binding signal (z-score),[7],-0.862
same,glycan array binding signal (z-score),[8],4.26
same,glycan array binding signal (z-score),[9],2.97
same,glycan array binding signal (z-score),[10],-1.26
same,glycan array binding signal (z-score),[11],-1.05
same,glycan array binding signal (z-score),[12],-0.222
same,glycan array binding signal (z-score),[13],-1.22
same,glycan array binding signal (z-score),[14],-0.159
same,glycan array binding signal (z-score),[15],-0.847
same,glycan array binding signal (z-score),[16],0.515
same,glycan array binding signal (z-score),[17],2.64
same,glycan array binding signal (z-score),[18],-1.23
same,glycan array binding signal (z-score),[19],-1
same,glycan array binding signal (z-score),[20],-1.4
same,glycan array binding signal (z-score),[21],5.47
same,glycan array binding signal (z-score),[22],0.298
same,glycan array binding signal (z-score),[23],-0.939
same,glycan array binding signal (z-score),[24],-0.154
same,glycan array binding signal (z-score),[25],3.37
